# Experimental data as given in the supplement of paper PMC10849652.
# About 7,900 targets were measured; listed, in parts, are those with a hit and a random draw of the rest. About 0.6% of all pairs of compound and target were hits.
# Compound: Cn1cc(-c2ccc3nnc(C(F)(F)c4ccc5ncccc5c4)n3n2)cn1
# Test: log2 fold change, soluble protein after heating vs DMSO (PISA); higher = thermal stabilisation; K562 cells, 10 uM, 30 min; active = over 0.2 and 3.5 SD of the protein, either way, in both replicates (recomputed)
# Outline: (§1)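 K562 cells at 2×10^6 cells/mL were given 10 μM compound for 30 min. Aliquots then went through 3 min of heating across 48°C-58°C, were pooled, and were extracted in PBS with 0.5% NP-40 at 4°C, and the supernatant after 21,000xg for 90 min was quantified by TMTpro 16plex LC-MS/MS with channel sums equalised. Thermal stability relative to control samples, from duplicates, is given as log2 fold change.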
# Chain of UniProt Q96BZ9 (Q96BZ9 whole entry, looked up): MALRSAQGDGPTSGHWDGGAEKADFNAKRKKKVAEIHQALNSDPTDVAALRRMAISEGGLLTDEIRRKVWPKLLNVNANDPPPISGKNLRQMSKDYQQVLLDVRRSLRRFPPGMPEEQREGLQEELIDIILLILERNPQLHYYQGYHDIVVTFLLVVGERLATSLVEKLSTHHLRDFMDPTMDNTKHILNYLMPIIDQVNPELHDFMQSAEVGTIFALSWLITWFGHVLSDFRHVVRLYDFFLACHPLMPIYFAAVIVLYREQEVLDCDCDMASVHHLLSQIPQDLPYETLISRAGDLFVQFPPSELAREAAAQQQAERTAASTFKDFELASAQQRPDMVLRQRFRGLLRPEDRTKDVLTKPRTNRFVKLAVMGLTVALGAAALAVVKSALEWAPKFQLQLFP
# Chain of UniProt Q92544 (Q92544 whole entry, looked up): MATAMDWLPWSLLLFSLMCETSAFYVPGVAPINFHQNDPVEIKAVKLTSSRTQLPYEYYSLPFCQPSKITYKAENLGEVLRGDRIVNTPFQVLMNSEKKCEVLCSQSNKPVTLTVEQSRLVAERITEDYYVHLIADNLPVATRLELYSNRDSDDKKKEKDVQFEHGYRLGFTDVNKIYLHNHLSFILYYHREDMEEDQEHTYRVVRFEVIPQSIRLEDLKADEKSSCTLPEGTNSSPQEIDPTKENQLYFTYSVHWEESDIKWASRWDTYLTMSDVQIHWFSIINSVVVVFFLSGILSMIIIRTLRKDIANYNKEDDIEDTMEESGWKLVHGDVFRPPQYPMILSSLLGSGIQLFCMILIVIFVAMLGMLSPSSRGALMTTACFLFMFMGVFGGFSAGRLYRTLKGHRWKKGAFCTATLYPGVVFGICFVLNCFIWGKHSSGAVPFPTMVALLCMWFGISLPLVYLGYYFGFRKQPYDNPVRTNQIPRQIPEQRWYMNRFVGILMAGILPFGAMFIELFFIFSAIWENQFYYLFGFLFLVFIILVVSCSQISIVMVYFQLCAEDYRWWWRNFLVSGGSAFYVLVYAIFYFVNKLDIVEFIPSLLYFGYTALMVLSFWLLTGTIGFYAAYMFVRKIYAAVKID
# Chain of UniProt Q9H2K8 (Q9H2K8 whole entry, looked up): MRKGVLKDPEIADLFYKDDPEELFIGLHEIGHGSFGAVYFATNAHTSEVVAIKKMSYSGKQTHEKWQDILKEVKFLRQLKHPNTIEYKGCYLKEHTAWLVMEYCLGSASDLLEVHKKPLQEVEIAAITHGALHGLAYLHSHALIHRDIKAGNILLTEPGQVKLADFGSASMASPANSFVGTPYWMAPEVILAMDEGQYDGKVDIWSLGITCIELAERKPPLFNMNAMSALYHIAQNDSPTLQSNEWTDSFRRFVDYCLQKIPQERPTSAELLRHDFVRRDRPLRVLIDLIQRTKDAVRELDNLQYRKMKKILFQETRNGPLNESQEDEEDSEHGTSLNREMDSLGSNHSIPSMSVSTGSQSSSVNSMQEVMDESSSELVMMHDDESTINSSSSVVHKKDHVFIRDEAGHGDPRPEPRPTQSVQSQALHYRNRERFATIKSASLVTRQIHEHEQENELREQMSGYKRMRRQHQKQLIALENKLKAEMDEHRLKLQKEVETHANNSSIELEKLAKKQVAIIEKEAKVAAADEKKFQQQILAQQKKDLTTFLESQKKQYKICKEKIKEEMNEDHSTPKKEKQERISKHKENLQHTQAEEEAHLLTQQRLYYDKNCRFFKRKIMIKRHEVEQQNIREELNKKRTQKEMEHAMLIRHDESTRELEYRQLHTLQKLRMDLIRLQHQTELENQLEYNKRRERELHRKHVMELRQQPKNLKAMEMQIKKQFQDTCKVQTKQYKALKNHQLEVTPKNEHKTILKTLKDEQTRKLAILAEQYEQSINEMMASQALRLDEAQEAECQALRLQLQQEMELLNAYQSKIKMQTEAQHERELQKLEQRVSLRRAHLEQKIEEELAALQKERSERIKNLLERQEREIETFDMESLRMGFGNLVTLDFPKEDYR
# Chain of UniProt Q15833 (Q15833 whole entry, looked up): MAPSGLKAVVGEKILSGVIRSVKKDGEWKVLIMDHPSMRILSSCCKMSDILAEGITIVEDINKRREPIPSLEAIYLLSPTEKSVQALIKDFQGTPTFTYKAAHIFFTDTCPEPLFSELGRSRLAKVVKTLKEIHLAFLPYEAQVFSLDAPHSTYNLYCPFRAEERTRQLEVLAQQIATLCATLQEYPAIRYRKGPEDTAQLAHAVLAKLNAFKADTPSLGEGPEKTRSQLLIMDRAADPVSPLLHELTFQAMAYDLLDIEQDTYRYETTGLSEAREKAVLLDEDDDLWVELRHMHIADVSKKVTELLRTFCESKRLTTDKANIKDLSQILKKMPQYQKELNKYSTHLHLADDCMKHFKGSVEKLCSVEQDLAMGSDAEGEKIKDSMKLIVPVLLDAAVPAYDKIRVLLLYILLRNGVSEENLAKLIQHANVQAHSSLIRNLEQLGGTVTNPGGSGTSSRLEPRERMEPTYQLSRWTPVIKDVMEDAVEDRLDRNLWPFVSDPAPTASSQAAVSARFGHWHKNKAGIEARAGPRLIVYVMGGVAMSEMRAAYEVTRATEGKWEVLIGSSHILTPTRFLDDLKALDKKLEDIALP
# Chain of UniProt Q5VWP2 (Q5VWP2 whole entry, looked up): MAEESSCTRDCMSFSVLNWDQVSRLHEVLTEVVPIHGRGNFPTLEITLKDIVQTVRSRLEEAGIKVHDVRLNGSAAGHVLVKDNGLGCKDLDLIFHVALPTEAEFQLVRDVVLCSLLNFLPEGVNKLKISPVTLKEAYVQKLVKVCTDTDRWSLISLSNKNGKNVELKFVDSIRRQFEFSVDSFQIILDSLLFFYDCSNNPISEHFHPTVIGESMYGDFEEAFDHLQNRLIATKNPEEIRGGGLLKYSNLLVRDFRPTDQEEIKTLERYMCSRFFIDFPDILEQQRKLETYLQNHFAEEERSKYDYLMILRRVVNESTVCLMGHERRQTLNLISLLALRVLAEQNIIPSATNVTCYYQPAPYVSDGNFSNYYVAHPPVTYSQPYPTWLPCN
# Chain of UniProt Q8NEF9 (Q8NEF9 whole entry, looked up): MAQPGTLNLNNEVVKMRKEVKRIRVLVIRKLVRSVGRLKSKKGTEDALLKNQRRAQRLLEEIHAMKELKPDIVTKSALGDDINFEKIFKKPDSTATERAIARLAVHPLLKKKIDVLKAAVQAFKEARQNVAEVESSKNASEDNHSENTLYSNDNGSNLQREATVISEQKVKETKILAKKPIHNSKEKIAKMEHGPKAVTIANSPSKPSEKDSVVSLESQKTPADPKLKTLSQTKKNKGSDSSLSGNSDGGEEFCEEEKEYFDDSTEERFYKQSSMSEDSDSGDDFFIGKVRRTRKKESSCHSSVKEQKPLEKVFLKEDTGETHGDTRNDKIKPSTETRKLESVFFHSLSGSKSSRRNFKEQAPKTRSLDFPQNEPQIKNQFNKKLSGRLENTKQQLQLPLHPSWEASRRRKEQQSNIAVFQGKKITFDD
# Chain of UniProt Q8N1S5 (Q8N1S5 whole entry, looked up): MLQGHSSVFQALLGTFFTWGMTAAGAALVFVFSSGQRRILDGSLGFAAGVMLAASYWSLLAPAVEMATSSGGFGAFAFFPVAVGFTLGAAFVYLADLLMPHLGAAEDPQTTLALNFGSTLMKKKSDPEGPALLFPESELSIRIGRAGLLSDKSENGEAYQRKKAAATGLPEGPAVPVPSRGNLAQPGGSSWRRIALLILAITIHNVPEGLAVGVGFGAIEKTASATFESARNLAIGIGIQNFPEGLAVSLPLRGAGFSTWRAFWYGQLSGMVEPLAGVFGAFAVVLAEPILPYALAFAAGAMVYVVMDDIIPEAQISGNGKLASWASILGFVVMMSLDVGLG
# Chain of UniProt P08047 (P08047 whole entry, looked up): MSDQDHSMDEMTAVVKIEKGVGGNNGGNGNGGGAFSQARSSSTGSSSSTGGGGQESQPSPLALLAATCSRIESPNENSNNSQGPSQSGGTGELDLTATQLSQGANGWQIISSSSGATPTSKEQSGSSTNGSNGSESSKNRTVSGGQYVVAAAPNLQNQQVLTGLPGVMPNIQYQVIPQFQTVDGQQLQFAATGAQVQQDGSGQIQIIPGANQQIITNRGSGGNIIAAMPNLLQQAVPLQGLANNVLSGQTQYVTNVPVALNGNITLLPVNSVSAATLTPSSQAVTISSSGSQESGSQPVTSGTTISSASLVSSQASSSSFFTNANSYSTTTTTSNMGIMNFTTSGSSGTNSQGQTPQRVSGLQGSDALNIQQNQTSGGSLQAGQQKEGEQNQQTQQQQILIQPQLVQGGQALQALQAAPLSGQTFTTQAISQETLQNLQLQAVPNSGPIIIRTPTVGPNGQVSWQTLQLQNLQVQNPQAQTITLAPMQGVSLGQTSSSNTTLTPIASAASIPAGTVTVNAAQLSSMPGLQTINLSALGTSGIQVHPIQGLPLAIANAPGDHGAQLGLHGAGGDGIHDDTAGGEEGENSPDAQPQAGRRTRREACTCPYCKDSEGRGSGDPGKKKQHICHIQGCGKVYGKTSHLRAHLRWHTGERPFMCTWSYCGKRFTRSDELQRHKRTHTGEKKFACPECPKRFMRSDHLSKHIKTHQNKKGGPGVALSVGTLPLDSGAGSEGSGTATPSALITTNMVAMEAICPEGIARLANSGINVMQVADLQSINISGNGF
# Chain of UniProt O15400 (O15400 whole entry, looked up): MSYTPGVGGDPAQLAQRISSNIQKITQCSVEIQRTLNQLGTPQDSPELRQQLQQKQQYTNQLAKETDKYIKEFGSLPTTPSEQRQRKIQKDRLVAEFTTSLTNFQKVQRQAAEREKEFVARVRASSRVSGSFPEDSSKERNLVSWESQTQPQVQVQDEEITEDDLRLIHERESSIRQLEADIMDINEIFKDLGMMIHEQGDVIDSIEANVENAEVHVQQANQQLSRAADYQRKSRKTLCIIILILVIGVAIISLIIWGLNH
# Chain of UniProt Q00059 (Q00059 whole entry, looked up): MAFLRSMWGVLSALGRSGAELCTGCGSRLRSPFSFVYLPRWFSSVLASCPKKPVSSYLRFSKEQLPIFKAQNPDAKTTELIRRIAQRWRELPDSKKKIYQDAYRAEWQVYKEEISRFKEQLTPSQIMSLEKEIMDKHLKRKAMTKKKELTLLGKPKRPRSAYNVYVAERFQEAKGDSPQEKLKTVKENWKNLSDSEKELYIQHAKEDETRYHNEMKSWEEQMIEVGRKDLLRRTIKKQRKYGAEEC
row,Target,log2 fold change
1,SYNE2 isoform 2 (UniProt Q8WXH0),0.027 (inactive)
2,SPAG9 (UniProt O60271),0.012 (inactive)
3,SRFBP1 (UniProt Q8NEF9),-0.044 (inactive)
4,SMC5 (UniProt Q8IY18),-0.102 (inactive)
5,SLC38A7 (UniProt Q9NVC3),0.084 (inactive)
6,SLC30A10 (UniProt Q6XR72),-0.026 (inactive)
7,TK1 (UniProt K7ERV3),0.016 (inactive)
8,SMCHD1 (UniProt A6NHR9),-0.084 (inactive)
9,SLC44A2 isoform 2 (UniProt Q8IWA5),-0.076 (inactive)
10,SYNE1 (UniProt Q8NF91),-0.098 (inactive)
11,TENT5C (UniProt Q5VWP2),0.028 (inactive)
12,SRCAP (UniProt Q6ZRS2),0.037 (inactive)
13,TBC1D20 isoform 3 (UniProt Q96BZ9),0.233 (inactive)
14,SMAD2 (UniProt Q15796),0.057 (inactive)
15,STXBP2 isoform 3 (UniProt Q15833),0.086 (inactive)
16,SPIRE1 (UniProt Q08AE8),-0.026 (inactive)
17,TGFBR1 isoform 2 (UniProt P36897),0.001 (inactive)
18,STK38L (UniProt Q9Y2H1),-0.582 (inactive)

row,Target,log2 fold change
1,STARD3 (UniProt Q14849),-0.018 (inactive)
2,SRC isoform 2 (UniProt P12931),-0.163 (inactive)
3,TEX30 (UniProt Q5JUR7),-0.004 (inactive)
4,TFAM (UniProt Q00059),-0.038 (inactive)
5,SLC39A11 (UniProt Q8N1S5),0.002 (inactive)
6,TM9SF4 (UniProt Q92544),0.004 (inactive)
7,SLC25A38 (UniProt Q96DW6),0.019 (inactive)
8,SSBP4 (UniProt Q9BWG4),0.033 (inactive)
9,TAOK3 (UniProt Q9H2K8),-0.009 (inactive)
10,SRI (UniProt P30626),0.328 (inactive)
11,SNX15 (UniProt Q9NRS6),0.086 (inactive)
12,SRXN1 (UniProt Q9BYN0),0.056 (inactive)
13,STX7 (UniProt O15400),0.029 (inactive)
14,SMARCA4 (UniProt P51532),0.033 (inactive)
15,TACC2 (UniProt O95359),-0.003 (inactive)
16,SOAT1 (UniProt P35610),-0.058 (inactive)
17,SP1 (UniProt P08047),0.091 (inactive)

# Compound: Cn1cncc1[C@@](N)(c1ccc(Cl)cc1)c1ccc2c(c1)c(-c1cccc(Cl)c1)cc(=O)n2C [tipifarnib]
# Test: as above
# Outline: as §1
row,Target,log2 fold change
1,SYNE2 isoform 2 (UniProt Q8WXH0),-0.029 (inactive)
2,SPAG9 (UniProt O60271),-0.005 (inactive)
3,SRFBP1 (UniProt Q8NEF9),0.177 (inactive)
4,SMC5 (UniProt Q8IY18),0.032 (inactive)
5,SLC38A7 (UniProt Q9NVC3),0.056 (inactive)
6,SLC30A10 (UniProt Q6XR72),0.067 (inactive)
7,TK1 (UniProt K7ERV3),0.03 (inactive)
8,SMCHD1 (UniProt A6NHR9),-0.003 (inactive)
9,TENT5C (UniProt Q5VWP2),-0.02 (inactive)
10,SRCAP (UniProt Q6ZRS2),0.083 (inactive)
11,TBC1D20 isoform 3 (UniProt Q96BZ9),-0.077 (inactive)
12,STK11IP (UniProt Q8N1F8),0.034 (inactive)
13,SMAD2 (UniProt Q15796),0.012 (inactive)
14,STXBP2 isoform 3 (UniProt Q15833),-0.086 (inactive)
15,TGFBR1 isoform 2 (UniProt P36897),0.017 (inactive)
16,STARD3 (UniProt Q14849),0.022 (inactive)
17,SRC isoform 2 (UniProt P12931),0.005 (inactive)

row,Target,log2 fold change
1,SRSF6 (UniProt Q13247),0.212 (inactive)
2,TEX30 (UniProt Q5JUR7),-0.18 (inactive)
3,TFAM (UniProt Q00059),0.039 (inactive)
4,SLC39A11 (UniProt Q8N1S5),0.048 (inactive)
5,TM9SF4 (UniProt Q92544),-0.061 (inactive)
6,SLC25A38 (UniProt Q96DW6),0.043 (inactive)
7,SSBP4 (UniProt Q9BWG4),0.301 (inactive)
8,TAOK3 (UniProt Q9H2K8),-0.026 (inactive)
9,SRI (UniProt P30626),-0.072 (inactive)
10,SNX15 (UniProt Q9NRS6),0.067 (inactive)
11,SRXN1 (UniProt Q9BYN0),-0.149 (inactive)
12,STX7 (UniProt O15400),0.025 (inactive)
13,SMARCA4 (UniProt P51532),0.197 (inactive)
14,TATDN2 (UniProt Q93075),0.074 (inactive)
15,TACC2 (UniProt O95359),0.029 (inactive)
16,SOAT1 (UniProt P35610),0.039 (inactive)
17,SP1 (UniProt P08047),0.01 (inactive)
